Reference: PubChem BioAssay (NCATS)
Inconclusive results are not listed. Calls of active or inactive are those of the source. Unless noted, the call rests on the fitted dose curve.

Assays:
[1] = target: Lysosomal acid glucosylceramidase (Homo sapiens) (UniProt P04062); assay: Glucocerebrosidase-p2 (AID 348; in the data active means potency below about 10 µM; further: potency means the concentration at half of the fitted maximal effect); conditions: purified GBA, blue fluorogenic substrate, 40 min
Summary of the method: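 Compounds titrated from 0.6 nM upwards against 0.2 nM enzyme in pH 5.9 citric acid/KH2PO4, taurocholate, tween-20; blue fluorogenic substrate 80 uM, 40 min room temperature, stopped and read Ex 365/Em 440 for AC50.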

[2] = AP1 Signaling Pathway (AID 357; active means well fitted curve in either direction with a large enough effect, not every such curve was filed as active;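 further: ME-180 reporter cells stimulated with EGF at its EC50 level; on the % scale 0 is the no-effect control and ±100 the full control effect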); conditions: ME-180 AP-1-bla reporter, EGF-induced, beta-lactamase ratio, 5 h; at 7.69 µM (top of the series) unless noted
Summary of the method: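 Cells are seeded overnight, exposed to compound titrations and an EC50 level of EGF for 5 hours at 37 °C, then loaded with CCF4 dye for 2.5 hours. Beta-lactamase activity under the AP-1 element is read as a blue/green ratio.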

[3] = target: Cytochrome P450 1A2 (Homo sapiens) (UniProt P05177); assay: p450-cyp1a2 (AID 410); conditions: recombinant CYP1A2, luciferin-ME demethylation, luminescence; series mostly up to 57 µM; further: potency means the concentration at half of the fitted maximal effect;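 on activity change, negative = inhibition: -100% = full effect of reference inhibitor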
Summary of the method: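 Luminescent readout of luciferin formed from Luciferin-ME by human CYP1A2; data normalized against complete inhibition by 57 uM furafylline. Enzyme 20nM, substrate 100uM at Km, 100mM KPO4 buffer, 60 min reaction at room temperature.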

[4] = Stat Signaling Pathway (AID 446; active means well fitted curve in either direction with a large enough effect, not every such curve was filed as active;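 further: ME-180 cervical cancer cells given 40 pM IL-6 alongside compound; SIE-controlled beta-lactamase reporter measured as 460/530 nm FRET emission ratio; on the % scale 0 is the no-effect control and ±100 the full control effect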); conditions: ME-180 SIE beta-lactamase reporter, IL-6 stimulated, 5 h; at 7.69 µM (top of the series) unless noted
Summary of the method: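 Reporter line: ME-180 cervical carcinoma, SIE-beta-lactamase. Treatment: compound with 40 pM IL-6, 5 hrs, 37 C, in low-serum OPTI-MEM with 10 mM HEPES pH 7.3. Detection: 460/530 nm fluorescence.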

[5] = target: Glucocorticoid receptor (Homo sapiens) (UniProt P04150); assay: GR-EFC Redistribution (AID 451); conditions: CHO-K1 GR-EFC translocation, beta-gal luminescence, 2 h; further: potency means the concentration at half of the fitted maximal effect
Summary of the method: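 CHO-K1 cells stably expressing nuclear-localized β-gal enzyme acceptor and GR fused C-terminally to the enzyme donor fragment; ligand-driven nuclear translocation restores β-gal by complementation. Compounds titrated up to 46 uM final, 2 h at 37 °C; luminescence read.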

[6] = target: Mitogen-activated protein kinase 10 (Mus musculus) (UniProt Q61831); assay: JNK3 AlphaScreen Assay (AID 530; active means well fitted curve in either direction with a large enough effect, not every such curve was filed as active;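 further: kinase came from lysate of stimulated human HepG2 cells; signal reports phosphorylation of biotinylated GST-cJun 1-79 at Ser73 with 10 µM ATP; on the % scale 0 is the no-effect control and ±100 the full control effect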); conditions: JNK3 lysate, c-Jun phosphorylation; series mostly up to 57.1 µM
Summary of the method: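 Inhibitors reduce antibody binding to phosphorylated biotin-cJun, lowering AlphaScreen luminescence. Lysates from HepG2 cells pre-activated by IL-1beta plus TNF-alpha supplied JNK3; compounds were titrated.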

[7] = target: 3',5'-cyclic-AMP phosphodiesterase 4B (Homo sapiens) (UniProt Q07343); assay: qHTS Assay for Inhibitors of PDE-IV (AID 607; active means well fitted activation curve with a large enough effect in the main read-out, with a control signal flat, not every such curve was filed as active; further: % of control where 0% means no effect); conditions: HEK293 ACTOne CNG channel cells, membrane potential fluorescence; series mostly up to 22.9 µM
Summary of the method: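 Cell-based read-out of cAMP via a modified cyclic nucleotide-gated channel and membrane potential dye (535/590 nm) in HEK293 cells expressing PDE4 endogenously. Compounds tested up to 22.9 uM final; 100 uM RO 20-1724 reference.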

[8] = qHTS Assay for Lipid Storage Modulators (AID 1519); conditions: Drosophila S3 cells, BODIPY lipid droplet/cell ratio, laser cytometry, cells loaded with oleic acid; for activity change, negative = inhibition: at 57.5 µM (top of the series)
Summary of the method: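 Cells seeded at 5,000 per well were treated with compounds over a concentration series and loaded with oleic acid (400 uM, as added). Lipid droplet fluorescence (488 nm excitation, 500-530 nm channel) was read by laser-scanning cytometry and normalized to 20 uM Triacsin C.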

[9] = Primary qHTS for small molecule stabilizers of the endoplasmic reticulum resident proteome: Secreted ER Calcium Modulated Protein (SERCaMP) assay (AID 1508630; active means well fitted curve in the direction sought with a large enough effect; an effect the other way counts as inactive or inconclusive; further: on the % scale 0 is the no-effect control and ±100 the full control effect); conditions: SH-SY5Y GLuc-SERCaMP (Gaussia luciferase released on ER calcium loss) secretion, thapsigargin, luminescence; series mostly up to 38.4 µM
Summary of the method: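 GLuc-SERCaMP-expressing SH-SY5Y cells, pretreated 16 h with compound, are challenged with thapsigargin to empty ER calcium stores; after 4 h, coelenterazine is added directly to the medium and luminescence is imaged.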

[10] = target: Cytochrome P450 3A4 (Homo sapiens) (UniProt P08684); assay: qHTS Assay for Inhibitors and Substrates of Cytochrome P450 3A4 (AID 884; active means well fitted curve in the direction sought with a large enough effect; an effect the other way counts as inactive or inconclusive; further: potency means the concentration at half of the fitted maximal effect; nearly all actives have a fitted effect of over 50% in size); conditions: recombinant CYP3A4, Luciferin-PPXE luminescence; series mostly up to 57.1 µM
Summary of the method: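 20 nM human CYP3A4 with 25 uM Luciferin-PPXE (at KM) in 200 mM KPO4, preincubated 10 min with compound; NADPH regeneration started a 60 min RT reaction. Luciferin detected by luminescence, normalized to 57 uM ketoconazole as full inhibition.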

[11] = target: Cytochrome P450 3A4 (Homo sapiens) (UniProt P08684); assay: qHTS Assay for Activators of Cytochrome P450 3A4 (AID 885; active means well fitted curve in the direction sought with a large enough effect; an effect the other way counts as inactive or inconclusive; further: nearly all actives have a fitted effect of over 65% in size); conditions: recombinant CYP3A4, Luciferin-PPXE luminescence, 60 min; series mostly up to 57.1 µM
Summary of the method: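 Signal was normalized against complete inhibition by 57 uM ketoconazole. The reaction used 20nM CYP3A4 with 25uM Luciferin-PPXE, 10-min compound preincubation and a 60-min NADPH-supported step at RT.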

[12] = target: Cytochrome P450 2C9 (Homo sapiens) (UniProt P11712); assay: qHTS Assay for Inhibitors and Substrates of Cytochrome P450 2C9 (AID 883; active means well fitted curve in the direction sought with a large enough effect; an effect the other way counts as inactive or inconclusive; further: on the % scale 0 is the no-effect control and ±100 the full control effect; nearly all actives have a fitted effect of over 60% in size); conditions: recombinant CYP2C9, luciferin-H luminescence, 60 min; series mostly up to 57.1 µM
Summary of the method: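 Human CYP2C9 (10nM) hydroxylated Luciferin-H (100uM, at its KM) to luciferin in 25mM KPO4. Compound was preincubated 10 min at 37C, then NADPH regeneration started a 60 min reaction at 37C. Luminescence was read after detection reagent, normalized to 57uM sulphaphenazole.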

[13] = qHTS Assay for Identification of Small Molecule Agonists for Hypoxia Response Element Signaling Pathway (AID 914; active means well fitted activation curve with a large enough effect in the signal ratio, with a control signal flat, not every such curve was filed as active; the % refers to the signal ratio; further: % of control where 0% means no effect); conditions: ME-180 (cervical carcinoma) HRE-bla reporter, beta-lactamase ratio, CoCl2, 17 h; activation: stronger effect = higher value
Summary of the method: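 Read-out: CCF4 FRET ratio of 460nm to 530nm emission (excitation 405nm) after 2.5 hours at room temperature, taken from HRE-bla ME-180 cells that had been exposed to compound and EC50 CoCl2 for 17 hours.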

[14] = target: Glucocorticoid receptor (Homo sapiens) (UniProt P04150); assay: GR-GFP Redistribution (AID 450;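 active means compounds whose dose series gives a full or clear partial fitted curve of increased nuclear translocation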; further: potency means the concentration at half of the fitted maximal effect); conditions: U2OS GR-GFP nuclear translocation, laser cytometry, 2 h
[15] = Confirmation and Secondary Assay for Modulators of Hemoglobin Beta Chain Splicing at IVS2 654 locus (AID 910; active means well fitted curve in the direction sought with a large enough effect; an effect the other way counts as inactive or inconclusive;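 further: per-well total GFP intensity by laser scanning cytometry after 2-day treatment; % of control where 0% means no effect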); conditions: HeLa EGFP-654 splicing reporter, GFP fluorescence, 48 h; series mostly up to 38.3 µM
Summary of the method: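 HeLa cells stably carrying EGFP interrupted by mutant beta-globin IVS2-654 intron (CMV-driven) were treated with compound for 2 days at 37C; corrected splicing was scored as total peak GFP intensity per well (488 nm excitation, 500-520 nm emission).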

[16] = Confirmation and Secondary Assay for Modulators of Hemoglobin Beta Chain Splicing at IVS2 705 locus (AID 930; active means well fitted curve in the direction sought with a large enough effect; an effect the other way counts as inactive or inconclusive;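 further: HeLa cells stably expressing the EGFP-705 splicing reporter; GFP fluorescence per well restored by corrected splicing of the IVS2-705 intron in EGFP; % of control where 0% means no effect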); conditions: HeLa EGFP-705 splicing reporter, GFP fluorescence, 48 h; series mostly up to 38.3 µM
Summary of the method: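 HeLa EGFP-705 reporter; 500 cells/well, o/n 37C 5% CO2; cpd 2 d; 488 ex/500-520 em laser scan; total peak GFP intensity/well. Ref: 500 nM […] antisense PNA.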

[17] = target: Ubiquitin carboxyl-terminal hydrolase 1 (Homo sapiens) (UniProt O94782); assay: Inhibitors of USP1/UAF1: Pilot qHTS (AID 504865; active means well fitted curve in the direction sought with a large enough effect; an effect the other way counts as inactive or inconclusive;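 further: rhodamine fluorescence freed from ubiquitin-rhodamine substrate followed over time; top concentration of the series differs between compounds; on the % scale 0 is the no-effect control and ±100 the full control effect; nearly all actives have a fitted effect of over 35% in size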); conditions: purified USP1/UAF1, Ub-rhodamine cleavage fluorescence; series mostly up to 54.9 µM
Summary of the method: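 Deubiquitinase activity followed as kinetic rhodamine fluorescence release from 150 nM Ub-Rho. 1 nM USP1/UAF1 with compound, after 15 min room-temperature preincubation, in HEPES pH 7.8 buffer containing TCEP, EDTA, BSA and Tween-20.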

[18] = measured here: cell count channel max response
[19] = measured here: lipid channel max response

Sequence of Cytochrome P450 1A2 (Homo sapiens) (P05177 whole entry, looked up): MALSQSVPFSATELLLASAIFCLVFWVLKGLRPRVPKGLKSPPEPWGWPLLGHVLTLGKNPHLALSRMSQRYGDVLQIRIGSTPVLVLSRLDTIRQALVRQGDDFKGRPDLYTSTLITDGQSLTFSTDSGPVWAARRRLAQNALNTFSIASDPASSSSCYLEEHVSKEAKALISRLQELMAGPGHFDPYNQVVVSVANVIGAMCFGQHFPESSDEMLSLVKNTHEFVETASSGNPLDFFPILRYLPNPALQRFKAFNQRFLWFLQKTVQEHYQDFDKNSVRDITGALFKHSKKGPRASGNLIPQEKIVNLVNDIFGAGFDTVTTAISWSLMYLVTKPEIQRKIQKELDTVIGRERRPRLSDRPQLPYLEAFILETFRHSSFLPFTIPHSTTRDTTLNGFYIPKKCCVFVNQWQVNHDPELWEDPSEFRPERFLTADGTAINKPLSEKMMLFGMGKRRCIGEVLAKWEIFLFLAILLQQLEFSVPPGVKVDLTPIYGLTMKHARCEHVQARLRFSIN
Sequence of Glucocorticoid receptor (Homo sapiens) (P04150 whole entry, looked up, the tested form may be a part): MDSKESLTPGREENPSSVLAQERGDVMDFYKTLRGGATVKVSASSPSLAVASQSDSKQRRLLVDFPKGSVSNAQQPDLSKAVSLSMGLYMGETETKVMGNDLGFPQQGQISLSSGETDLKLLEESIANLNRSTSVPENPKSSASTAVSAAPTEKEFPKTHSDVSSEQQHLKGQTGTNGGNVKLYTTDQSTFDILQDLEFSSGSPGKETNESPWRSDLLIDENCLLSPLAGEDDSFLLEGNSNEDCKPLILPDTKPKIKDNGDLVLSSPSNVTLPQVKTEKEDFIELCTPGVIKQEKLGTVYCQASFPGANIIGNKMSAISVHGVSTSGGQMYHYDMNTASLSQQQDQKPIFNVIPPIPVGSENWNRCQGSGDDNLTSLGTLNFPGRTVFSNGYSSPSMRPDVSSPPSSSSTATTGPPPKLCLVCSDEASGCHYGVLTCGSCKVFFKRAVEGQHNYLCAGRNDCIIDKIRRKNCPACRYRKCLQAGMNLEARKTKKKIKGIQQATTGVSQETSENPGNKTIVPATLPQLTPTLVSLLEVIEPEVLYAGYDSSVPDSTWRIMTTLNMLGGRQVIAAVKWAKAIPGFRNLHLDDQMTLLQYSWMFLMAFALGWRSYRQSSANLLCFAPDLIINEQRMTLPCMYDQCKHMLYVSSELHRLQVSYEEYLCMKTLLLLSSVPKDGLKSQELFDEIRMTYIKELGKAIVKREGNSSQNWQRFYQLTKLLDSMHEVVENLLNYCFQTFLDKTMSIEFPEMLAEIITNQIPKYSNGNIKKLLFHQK
Sequence of Cytochrome P450 3A4 (Homo sapiens) (P08684 whole entry, looked up): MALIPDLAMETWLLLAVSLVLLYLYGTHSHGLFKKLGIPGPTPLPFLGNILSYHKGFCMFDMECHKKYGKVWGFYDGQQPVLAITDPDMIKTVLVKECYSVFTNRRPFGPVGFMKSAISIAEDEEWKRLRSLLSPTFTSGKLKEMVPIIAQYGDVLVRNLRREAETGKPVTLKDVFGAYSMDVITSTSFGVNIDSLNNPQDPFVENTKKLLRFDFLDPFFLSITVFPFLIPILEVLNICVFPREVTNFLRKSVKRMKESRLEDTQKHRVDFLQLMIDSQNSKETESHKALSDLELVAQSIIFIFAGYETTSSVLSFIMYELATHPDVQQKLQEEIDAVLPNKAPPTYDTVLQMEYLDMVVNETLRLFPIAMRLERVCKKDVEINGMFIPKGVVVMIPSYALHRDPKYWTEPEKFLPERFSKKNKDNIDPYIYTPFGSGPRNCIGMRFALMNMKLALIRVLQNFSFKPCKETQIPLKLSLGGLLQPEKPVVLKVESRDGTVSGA
Sequence of 3',5'-cyclic-AMP phosphodiesterase 4B (Homo sapiens) (Q07343 whole entry, looked up): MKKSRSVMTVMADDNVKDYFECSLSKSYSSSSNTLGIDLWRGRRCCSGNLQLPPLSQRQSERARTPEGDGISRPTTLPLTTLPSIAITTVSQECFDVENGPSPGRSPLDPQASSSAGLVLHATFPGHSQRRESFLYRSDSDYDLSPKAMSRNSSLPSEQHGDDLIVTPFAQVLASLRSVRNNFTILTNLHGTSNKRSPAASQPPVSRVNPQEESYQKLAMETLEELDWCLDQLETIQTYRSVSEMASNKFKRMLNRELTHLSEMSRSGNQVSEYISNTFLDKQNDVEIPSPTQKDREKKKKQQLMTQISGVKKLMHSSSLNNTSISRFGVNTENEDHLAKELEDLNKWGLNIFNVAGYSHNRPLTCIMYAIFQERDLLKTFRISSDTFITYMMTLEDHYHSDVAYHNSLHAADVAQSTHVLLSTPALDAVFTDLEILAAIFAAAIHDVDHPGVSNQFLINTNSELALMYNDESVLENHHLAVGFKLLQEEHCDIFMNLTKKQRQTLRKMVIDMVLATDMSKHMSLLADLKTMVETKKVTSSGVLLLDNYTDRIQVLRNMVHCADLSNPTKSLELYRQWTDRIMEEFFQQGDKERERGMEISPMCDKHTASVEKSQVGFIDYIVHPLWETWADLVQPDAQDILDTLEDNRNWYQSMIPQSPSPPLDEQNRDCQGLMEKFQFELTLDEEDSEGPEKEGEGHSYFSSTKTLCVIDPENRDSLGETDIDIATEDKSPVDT
Sequence of Lysosomal acid glucosylceramidase (Homo sapiens) (P04062 whole entry, looked up): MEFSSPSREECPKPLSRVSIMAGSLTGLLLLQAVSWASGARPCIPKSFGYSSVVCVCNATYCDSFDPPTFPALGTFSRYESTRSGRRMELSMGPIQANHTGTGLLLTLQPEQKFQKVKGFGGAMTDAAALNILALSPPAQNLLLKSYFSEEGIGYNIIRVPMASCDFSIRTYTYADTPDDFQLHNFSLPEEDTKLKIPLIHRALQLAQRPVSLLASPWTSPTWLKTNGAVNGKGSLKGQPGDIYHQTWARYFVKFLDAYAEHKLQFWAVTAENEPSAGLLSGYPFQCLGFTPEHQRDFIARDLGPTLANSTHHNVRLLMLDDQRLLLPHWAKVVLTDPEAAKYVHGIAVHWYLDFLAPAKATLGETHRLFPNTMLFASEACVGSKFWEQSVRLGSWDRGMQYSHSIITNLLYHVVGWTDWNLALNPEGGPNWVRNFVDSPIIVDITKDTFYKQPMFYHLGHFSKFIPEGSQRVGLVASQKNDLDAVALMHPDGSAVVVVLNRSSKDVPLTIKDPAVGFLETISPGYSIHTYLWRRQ
Sequence of Ubiquitin carboxyl-terminal hydrolase 1 (Homo sapiens) (O94782 whole entry, looked up): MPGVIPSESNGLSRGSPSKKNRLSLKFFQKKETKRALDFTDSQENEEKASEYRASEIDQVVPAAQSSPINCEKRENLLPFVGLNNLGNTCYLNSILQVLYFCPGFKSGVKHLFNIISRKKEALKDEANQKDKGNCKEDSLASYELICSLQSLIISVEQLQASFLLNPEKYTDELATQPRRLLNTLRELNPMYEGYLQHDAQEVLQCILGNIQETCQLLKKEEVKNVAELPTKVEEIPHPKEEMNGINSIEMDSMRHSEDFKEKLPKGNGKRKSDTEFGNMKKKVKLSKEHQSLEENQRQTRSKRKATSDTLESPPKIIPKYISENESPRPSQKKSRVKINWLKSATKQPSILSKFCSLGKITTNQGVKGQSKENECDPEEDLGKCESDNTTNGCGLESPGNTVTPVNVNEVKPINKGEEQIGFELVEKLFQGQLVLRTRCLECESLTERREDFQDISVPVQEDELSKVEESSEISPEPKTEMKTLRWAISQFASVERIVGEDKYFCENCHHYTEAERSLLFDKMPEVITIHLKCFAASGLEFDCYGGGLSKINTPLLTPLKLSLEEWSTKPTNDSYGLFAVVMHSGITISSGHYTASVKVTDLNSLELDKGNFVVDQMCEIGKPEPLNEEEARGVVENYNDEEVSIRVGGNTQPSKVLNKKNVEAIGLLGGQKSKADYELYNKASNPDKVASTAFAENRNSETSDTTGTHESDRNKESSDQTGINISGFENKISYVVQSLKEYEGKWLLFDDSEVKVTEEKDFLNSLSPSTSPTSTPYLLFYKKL
Sequence of Cytochrome P450 2C9 (Homo sapiens) (P11712 whole entry, looked up): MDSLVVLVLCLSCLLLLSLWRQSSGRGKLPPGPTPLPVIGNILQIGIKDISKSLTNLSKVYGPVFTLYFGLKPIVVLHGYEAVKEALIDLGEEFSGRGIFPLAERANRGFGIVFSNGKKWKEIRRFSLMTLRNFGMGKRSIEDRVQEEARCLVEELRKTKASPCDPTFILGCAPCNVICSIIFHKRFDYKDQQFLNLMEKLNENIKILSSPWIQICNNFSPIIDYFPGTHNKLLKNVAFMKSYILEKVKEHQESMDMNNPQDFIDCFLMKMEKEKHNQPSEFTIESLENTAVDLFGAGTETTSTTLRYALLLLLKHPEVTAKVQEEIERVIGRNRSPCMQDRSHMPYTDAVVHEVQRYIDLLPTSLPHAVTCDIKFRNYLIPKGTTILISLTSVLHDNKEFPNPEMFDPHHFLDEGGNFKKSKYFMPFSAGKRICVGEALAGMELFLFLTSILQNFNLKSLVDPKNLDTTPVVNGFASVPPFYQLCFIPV

| Structure (SMILES) | Potency [1] | activity change, negative = inhibition [2] | Potency [3] | activity, negative = inhibition [4] | Potency [5] | Potency [6] | Potency [7] | activity change, negative = inhibition [8] | max response [8, 18] [%] | max response [8, 19] [%] | outcome [9] | Potency [10] | Potency [11] | Potency [12] | activation [13] | Potency [14] | Potency [15] | outcome [16] | Potency [17] |
| --- | --- | --- | --- | --- | --- | --- | --- | --- | --- | --- | --- | --- | --- | --- | --- | --- | --- | --- | --- |
| CC(C)CN1CCC2(CC1)CCN(C(=O)c1cnccn1)CC2 | > 11.4 µM (inactive) | -3.54% (inactive) | inactive | 3.68% (inactive) | > 46 µM (inactive) | inactive | inactive | -2.81% (inactive) | -8.95 | -8.33 | inactive | – | – | – | – | – | – | – | – |
| O=C(c1ccncc1)N1CCC2(CC1)CCN(c1ccccn1)CC2 | > 11.4 µM (inactive) | 8.14% (inactive) | 12.6 µM (active) | -1.09% (inactive) | > 46 µM (inactive) | inactive | inactive | 6.99% (inactive) | 10.7 | 20.3 | inactive | – | – | – | – | – | – | – | – |
| O=C(c1ccncc1)N1CCC2(CC1)CN(Cc1cc(C(F)(F)F)cc(C(F)(F)F)c1)C2 | > 11.4 µM (inactive) | -5.95% (inactive) | inactive | -8.98% (inactive) | > 46 µM (inactive) | inactive | inactive | 0.924% (inactive) | 9.27 | 16.4 | inactive | 5.01 µM (active) | inactive | – | – | – | – | – | – |
| CC(C)CN1CC2(CCN(C(=O)c3cccc(F)c3)CC2)C1 | > 11.4 µM (inactive) | 10.2% (inactive) | inactive | -19.8% (inactive) | > 46 µM (inactive) | inactive | inactive | 2.36% (inactive) | 11.5 | 16.2 | inactive | – | – | – | – | – | – | – | – |
| O=C(c1csnn1)N1CCC2(CC1)CCN(C(c1ccccc1)c1ccccc1)CC2 | > 11.4 µM (inactive) | -5.85% (inactive) | inactive | 4.86% (inactive) | > 46 µM (inactive) | inactive | inactive | -2.09% (inactive) | 3.93 | 2.32 | inactive | – | – | – | – | – | – | – | – |
| Cc1noc(C)c1C(=O)N1CCC2(CCN(Cc3ccccc3)CC2)CC1 | > 11.4 µM (inactive) | 6.02% (inactive) | inactive | 1% (inactive) | > 46 µM (inactive) | inactive | inactive | 0.801% (inactive) | 19.5 | 22 | inactive | – | – | inactive | -10.3% (inactive) | – | – | – | – |
| CN(C)Cc1ccccc1-c1cncnc1NC1CC1 | > 11.4 µM (inactive) | -1.86% (inactive) | 15.8 µM (active) | 2.98% (inactive) | > 46 µM (inactive) | inactive | – | 6.51% (inactive) | 18.3 | 22.5 | inactive | – | inactive | – | – | > 46 µM (inactive) | inactive | inactive | inactive |
